# Source: PubChem BioAssay AID1159580 (chemical genetic matrix, 2015)
# “And” between values parts separate entries of the source, which are not always exact repeats. Equal values may be shown once. Among all 5,500 compounds or so, about 2,000 (36%) were called active. Not shown: some 18% with an inconclusive outcome. Some of the results follow. Unmarked numbers belong to inactive results. Rule as the data show it: active = normalized growth mostly below about 0.91 (no sharp cut-off); inconclusive = no clear call, values can overlap the other calls; inactive = mostly above about 0.92.
# Assay: chemical genetic growth profiling, strain panel (AID 1159580);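 also: tested at 20 µM; growth read once vehicle control cultures reached saturation at 30 °C; 1 = growth at the plate median or of vehicle wells; lower values mean less growth of the strain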
# Settings: S. cerevisiae deletion strains, growth OD
smiles,measurement,setting,value
COc1cc2c(cc1OC)[C@@H]1C(=O)c3ccc4c(c3O[C@@H]1CO2)CC(C(C)C)O4 (some centres not stated),normalized growth,"locus YAL021C, strain ccr4, stronger effect = lower value",0.989
same,normalized growth,"locus YAL026C, strain drs2, stronger effect = lower value",0.969
same,normalized growth,"locus YAL030W, strain snc1, stronger effect = lower value",0.998
same,normalized growth,"locus YBL061C, strain skt5, stronger effect = lower value",1
same,normalized growth,"locus YBR009C, strain hhf1, stronger effect = lower value",0.938
same,normalized growth,"locus YBR021W, strain FUR4, stronger effect = lower value",0.993
same,normalized growth,"locus YBR023C, strain chs3, stronger effect = lower value",0.981
same,normalized growth,"locus YBR171W, strain sec66, stronger effect = lower value",0.974
same,normalized growth,"locus YBR229C, strain ROT2, stronger effect = lower value",0.994
same,normalized growth,"locus YBR231C, strain swc5, stronger effect = lower value",0.932
same,normalized growth,"locus YBR279W, strain paf1, stronger effect = lower value",0.982
same,normalized growth,"locus YCL011C, strain gbp2, stronger effect = lower value",0.991
same,normalized growth,"locus YCL016C, strain dcc1, stronger effect = lower value",0.984
same,normalized growth,"locus YCL029C, strain bik1, stronger effect = lower value",1.02
same,normalized growth,"locus YCL061C, strain MRC1, stronger effect = lower value",0.96
same,normalized growth,"locus YCL069W, strain vba3, stronger effect = lower value",0.99
same,normalized growth,"locus YCR088W, strain abp1, stronger effect = lower value",0.99
same,normalized growth,"locus YDL005C, strain med2, stronger effect = lower value",0.978
same,normalized growth,"locus YDL035C, strain GPR1, stronger effect = lower value",0.972
same,normalized growth,"locus YDL040C, strain nat1, stronger effect = lower value",0.985
same,normalized growth,"locus YDL074C, strain BRE1, stronger effect = lower value",0.952
same,normalized growth,"locus YDL101C, strain DUN1, stronger effect = lower value",0.982
same,normalized growth,"locus YDL185W, strain tfp1, stronger effect = lower value",1.01
same,normalized growth,"locus YDL192W, strain arf1, stronger effect = lower value",1.01
same,normalized growth,"locus YDR001C, strain nth1, stronger effect = lower value",0.987
same,normalized growth,"locus YDR069C, strain doa4, stronger effect = lower value",1
same,normalized growth,"locus YDR101C, strain arx1, stronger effect = lower value",0.998
same,normalized growth,"locus YDR137W, strain rgp1, stronger effect = lower value",0.89
same,normalized growth,"locus YDR150W, strain NUM1, stronger effect = lower value",1.01
same,normalized growth,"locus YDR159W, strain sac3, stronger effect = lower value",0.957
same,normalized growth,"locus YDR162C, strain NBP2, stronger effect = lower value",0.941
same,normalized growth,"locus YDR195W, strain ref2",0.982
same,normalized growth,"locus YDR297W, strain sur2, stronger effect = lower value",0.972
same,normalized growth,"locus YDR318W, strain mcm21, stronger effect = lower value",1
same,normalized growth,"locus YDR334W, strain swr1, stronger effect = lower value",0.99
same,normalized growth,"locus YDR335W, strain msn5, stronger effect = lower value",1.01
same,normalized growth,"locus YDR388W, stronger effect = lower value",1.01
same,normalized growth,"locus YDR392W, strain spt3, stronger effect = lower value",0.707 (active)
same,normalized growth,"locus YDR502C, strain sam2, stronger effect = lower value",0.998
same,normalized growth,"locus YEL003W, strain gim4, stronger effect = lower value",0.959
same,normalized growth,"locus YEL037C, strain rad23, stronger effect = lower value",0.999
same,normalized growth,"locus YEL061C, strain CIN8 (second series), stronger effect = lower value",0.99
same,normalized growth,"locus YEL061C, strain CIN8, stronger effect = lower value",1
same,normalized growth,"locus YER015W, strain faa2, stronger effect = lower value",0.965
same,normalized growth,"locus YER016W, strain bim1, stronger effect = lower value",0.984
same,normalized growth,"locus YER110C, stronger effect = lower value",1.01
same,normalized growth,"locus YER111C, strain swi4, stronger effect = lower value",1.01
same,normalized growth,"locus YER155C, strain BEM2 (second series), stronger effect = lower value",0.931
same,normalized growth,"locus YER155C, strain BEM2, stronger effect = lower value",1
same,normalized growth,"locus YER167W, strain BCK2, stronger effect = lower value",1
same,normalized growth,"locus YFR010W, strain ubp6, stronger effect = lower value",0.98
same,normalized growth,"locus YGL078C, strain dbp3, stronger effect = lower value",1.01
same,normalized growth,"locus YGL086W, strain mad1, stronger effect = lower value",0.985
same,normalized growth,"locus YGL167C, strain pmr1, stronger effect = lower value",0.987
same,normalized growth,"locus YGL173C, strain kem1, stronger effect = lower value",0.977
same,normalized growth,"locus YGL227W, strain vid30, stronger effect = lower value",0.975
same,normalized growth,"locus YGL240W, strain doc1, stronger effect = lower value",0.956
same,normalized growth,"locus YGL248W, strain PDE1, stronger effect = lower value",0.979
same,normalized growth,"locus YGL253W, strain hxk2, stronger effect = lower value",0.96
same,normalized growth,"locus YGR135W, strain pre9, stronger effect = lower value",1.02
same,normalized growth,"locus YGR252W, strain gcn5, stronger effect = lower value",0.895
same,normalized growth,"locus YHR013C, strain ard1, stronger effect = lower value",0.998
same,normalized growth,"locus YHR027C, strain rpn1, stronger effect = lower value",0.993
same,normalized growth,"locus YHR030C, strain SLT2, stronger effect = lower value",1.01 and 1.04
same,normalized growth,"locus YHR079C, strain IRE1 (second series), stronger effect = lower value",1.01
same,normalized growth,"locus YHR079C, strain IRE1, stronger effect = lower value",1.07
same,normalized growth,"locus YHR094C, strain hxt1, stronger effect = lower value",1.01
same,normalized growth,"locus YHR129C, strain ARP1, stronger effect = lower value",0.998
same,normalized growth,"locus YHR142W, strain chs7, stronger effect = lower value",0.986
same,normalized growth,"locus YHR200W, strain rpn10, stronger effect = lower value",1.02
same,normalized growth,"locus YIL066C, strain RNR3, stronger effect = lower value",0.945
same,normalized growth,"locus YIL073C, strain SPO22, stronger effect = lower value",1.03
same,normalized growth,"locus YIL125W, strain kgd1, stronger effect = lower value",0.989
same,normalized growth,"locus YIR030C, strain dcg1, stronger effect = lower value",1
same,normalized growth,"locus YJL092W, strain hpr5, stronger effect = lower value",0.994
same,normalized growth,"locus YJL095W, strain BCK1 (second series), stronger effect = lower value",0.98
same,normalized growth,"locus YJL095W, strain BCK1, stronger effect = lower value",0.944 and 1.04
same,normalized growth,"locus YJL115W, strain asf1, stronger effect = lower value",0.987
same,normalized growth,"locus YJL129C, strain trk1, stronger effect = lower value",0.92
same,normalized growth,"locus YJL134W, strain LCB3, stronger effect = lower value",1.01
same,normalized growth,"locus YJL154C, strain vps35, stronger effect = lower value",0.993
same,normalized growth,"locus YJL164C, strain tpk1, stronger effect = lower value",0.981
same,normalized growth,"locus YJL166W, strain qcr8, stronger effect = lower value",0.934
same,normalized growth,"locus YJL168C, strain set2, stronger effect = lower value",1.01
same,normalized growth,"locus YJL187C, strain SWE1 (second series), stronger effect = lower value",0.981
same,normalized growth,"locus YJR043C, strain POL32, stronger effect = lower value",0.976
same,normalized growth,"locus YJR066W, strain TOR1, stronger effect = lower value",0.987
